Values joined by “and” are separate entries in the source; they are usually repeats but may differ in a detail not shown here. Equal values may be shown once. Active and inactive are the calls of the source. Unless noted, no rule for the calls is given here.
Key:
[1] = resazurin metabolic signal in HepG2 cells – cell-based, resazurin fluorescence, 24 h, PK04 Diversity Set, profiling panel (AID 1172); settings: HepG2 viability, higher = more signal; also: test concentration not given here
[2] = budding yeast growth changes without added modifier – OD600, strain BY4716, 24 h, basal condition, primary screen (AID 1173); settings: S. cerevisiae BY4716 growth, OD600, 24 h; higher = more signal, called active from +8 up or from −8 down
[3] = viability profiling in MM1S myeloma cells – cell-based, resazurin fluorescence, basal, 24 h, PK04 Diversity Set, profiling panel (AID 1174); settings: higher = more signal, called active from +8 up or from −8 down;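 also: MM1S multiple myeloma cell line; test concentration not given here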
[4] = molecular target: Dihydroorotate dehydrogenase (quinone), mitochondrial (Plasmodium falciparum (isolate 3D7)) (UniProt Q08210); assay: inhibition of P. falciparum DHODH – biochemical, C-terminal His tag, absorbance 600 nm, primary screen (AID 1175); settings: PfDHODH enzyme, DCIP absorbance 600 nm; higher = more signal, called active from +8 up or from −8 down;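 also: recombinant parasite enzyme with a five histidine tag at its C terminus; test concentration not given here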
[5] = inhibition of PAO1 biofilm formation – strain PAO1, LB-PBS medium, absorbance 600 nm, primary screen (AID 1176); also: test concentration not given here; settings: P. aeruginosa PAO1 growth/biofilm, A600, 12 h; higher = more signal
[6] = growth modulation of vineyard yeast isolate – strain RM11-1a, OD600, basal, 24 h, primary screen (AID 1177);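 also: cultures grown under basal conditions with no added stressor; test concentration not given here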; settings: S. cerevisiae RM11-1a growth, OD600, 24 h; higher = more signal, called active from +8 up or from −8 down
[7] = growth of efflux-deficient E. coli DRC39 – strain DRC39, OD650, 24 h, E. coli filamentation inducers, primary screen (AID 1178);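 also: growth measured as culture turbidity by optical density at 650 nm; test concentration not given here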; settings: E. coli DRC39 acrAB, higher = more signal, called active from +8 up or from −8 down
[8] = growth of efflux-deficient E. coli DRC39 – strain DRC39, OD650, 48 h, E. coli filamentation inducers, primary screen (AID 1179);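 also: screen aims at cell division blockers that make cells filament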; settings: E. coli DRC39 delta-acrAB growth, higher = more signal, called active from +8 up or from −8 down
[9] = viability profiling in RPMI8226 myeloma cells – cell-based, resazurin fluorescence, basal, 24 h, PK04 Diversity Set, profiling panel (AID 1180); settings: higher = more signal;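 also: RPMI8826 multiple myeloma cell line at 5000 cells per well; test concentration not given here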
[10] = molecular target: E3 ubiquitin-protein ligase XIAP (Homo sapiens) (UniProt P98170); assay: small molecules binding XIAP protein – biophysical, small-molecule microarray, fluorescence 635 nm, primary screen (AID 1181); settings: higher = more signal;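 also: score merges 667 nm emission and signal to noise over triplicate slides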
E3 ubiquitin-protein ligase XIAP (Homo sapiens), sequence (P98170 whole entry, looked up): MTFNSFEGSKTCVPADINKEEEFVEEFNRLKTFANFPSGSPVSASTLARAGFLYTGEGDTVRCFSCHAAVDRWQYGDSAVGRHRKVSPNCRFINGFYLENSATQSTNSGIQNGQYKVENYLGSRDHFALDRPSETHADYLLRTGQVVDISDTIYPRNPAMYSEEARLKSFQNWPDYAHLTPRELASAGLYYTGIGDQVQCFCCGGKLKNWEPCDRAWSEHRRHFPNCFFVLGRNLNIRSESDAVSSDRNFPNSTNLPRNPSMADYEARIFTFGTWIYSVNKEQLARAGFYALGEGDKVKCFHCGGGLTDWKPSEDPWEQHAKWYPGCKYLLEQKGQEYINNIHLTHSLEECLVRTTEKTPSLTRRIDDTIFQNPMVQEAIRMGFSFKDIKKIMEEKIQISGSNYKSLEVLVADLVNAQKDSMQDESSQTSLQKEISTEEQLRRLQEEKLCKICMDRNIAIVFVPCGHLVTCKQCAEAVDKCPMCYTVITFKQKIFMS

Dihydroorotate dehydrogenase (quinone), mitochondrial (Plasmodium falciparum (isolate 3D7)), sequence (Q08210 whole entry, looked up): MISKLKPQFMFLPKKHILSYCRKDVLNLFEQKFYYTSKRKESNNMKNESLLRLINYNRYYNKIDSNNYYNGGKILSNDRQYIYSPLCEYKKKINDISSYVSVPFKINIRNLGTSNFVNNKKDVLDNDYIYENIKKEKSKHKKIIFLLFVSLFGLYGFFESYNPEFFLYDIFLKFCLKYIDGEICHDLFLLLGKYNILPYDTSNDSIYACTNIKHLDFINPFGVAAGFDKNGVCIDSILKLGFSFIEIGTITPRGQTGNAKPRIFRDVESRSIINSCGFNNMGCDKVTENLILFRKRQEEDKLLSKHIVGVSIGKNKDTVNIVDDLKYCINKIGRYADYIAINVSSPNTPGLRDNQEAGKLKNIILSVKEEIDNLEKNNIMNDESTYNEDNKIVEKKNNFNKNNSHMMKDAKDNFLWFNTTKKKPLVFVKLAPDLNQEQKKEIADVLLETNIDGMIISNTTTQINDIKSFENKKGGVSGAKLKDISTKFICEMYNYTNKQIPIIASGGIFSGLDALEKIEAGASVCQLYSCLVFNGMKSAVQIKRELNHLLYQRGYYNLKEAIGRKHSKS

Row | SMILES | z-score [1] | z-score [2] | z-score [3] | composite z-score [4] | z-score [5] | z-score [6] | z-score [7] | z-score [8] | z-score [9] | composite z-score [10]
1 | C[N+](C)(C)CCCCNC(=O)[C@H]1C[C@H]2C(=O)N[C@@H](CCCC[N+](C)(C)C)C(=O)N2[C@H]1c1cccc(OCCO)c1 | -0.114 and -3.58 | 0.315 (inactive) and -0.201 (inactive) | -1.18 (inactive) and -1.75 (inactive) | -27.2 (active) and -30.4 (active) | 0.187 (inactive) and 0.23 (inactive) | 0.152 (inactive) and -0.406 (inactive) | -0.93 (inactive) and -1 (inactive) | -1.32 (inactive) and -1.66 (inactive) | -1.16 and -0.819 | 0.0159 and 0.136
2 | C[N+](C)(C)CCCCCCNC(=O)[C@@H]1C[C@@H]2C(=O)N[C@@H](CCCC[N+](C)(C)C)C(=O)N2[C@@H]1c1ccc(O)cc1 | 0.104 and 0.822 | 0.292 (inactive) and 0.384 (inactive) | 0.436 (inactive) and 0.422 (inactive) | -0.792 (inactive) and -0.983 (inactive) | -0.462 (inactive) and 0.0499 (inactive) | 1.06 (inactive) and 1.11 (inactive) | 0.52 (inactive) and -0.04 (inactive) | 0.801 (inactive) and -0.431 (inactive) | 0.608 and -0.287 | -0.277 and -0.227
3 | C=C[C@@H](OC)[C@H](O)c1ccc(OCCO)cc1 | 0.242 and 0.884 | -5.46 (inactive) and -6.32 (inactive) | -0.154 (inactive) and 0.883 (inactive) | 0.358 (inactive) and -0.456 (inactive) | 0.519 (inactive) and 1.64 (inactive) | 0.526 (inactive) and -2.73 (inactive) | 0.0235 (inactive) and 1.08 (inactive) | 0.121 (inactive) and 1.48 (inactive) | -0.121 and 1.36 | -0.19 and -0.102
4 | COC(=O)C1=C(C)N(Cc2ccccc2)[C@]23O[C@](C(=O)OC)(C(=O)N2[C@@H]1c1ccccc1)[C@H]1C(=O)N(C)C(=O)[C@H]13 | 0.101 and 1.13 | -0.974 (inactive) and -1.6 (inactive) | 0.856 (inactive) and 0.302 (inactive) | 0.207 (inactive) and 0.467 (inactive) | -1.59 (inactive) | 1.09 (inactive) and -0.535 (inactive) | -0.34 (inactive) and 0.732 (inactive) | 0.207 (inactive) and 0.764 (inactive) | 0.389 and -0.0962 | 0.072 and 2.05
5 | CCCC[C@@H]1CN2[C@H](c3ccc(Br)cc3)[C@@H](C)CC[C@H]2C(=O)O1 | 0.0187 and 0.563 | -1.99 (inactive) and -1.8 (inactive) | 0.0474 (inactive) and 0.358 (inactive) | 0.0663 (inactive) and -0.155 (inactive) | 0.192 (inactive) and -0.172 (inactive) | 0.434 (inactive) and -0.478 (inactive) | 1.06 (inactive) and 0.354 (inactive) | 0.958 (inactive) and 0.41 (inactive) | 0.735 and 0.839 | -0.256 and -0.352
6 | CC(CO)N1C(=O)[C@@H]2C3C(=O)OCCC=C[C@H]3OC23C=CCN(c2ccc(Cl)cc2)C(=O)[C@@H]13 (stereo not given in full) | -0.445 and 0.702 | 0.604 (inactive) and -0.219 (inactive) | -0.0472 (inactive) and -0.544 (inactive) | -1.16 (inactive) and -1.13 (inactive) | -0.497 (inactive) and -0.167 (inactive) | 1.43 (inactive) and -0.727 (inactive) | 0.519 (inactive) and -0.342 (inactive) | 0.399 (inactive) and -0.538 (inactive) | 0.23 and -0.131 | 0.269 and -0.0172
7 | COC(=O)C1=C(C)N(Cc2ccccc2)C2=C(C(C)=O)C[C@@](O)(C(=O)OC)C(=O)N2[C@@H]1c1ccccc1 | 0.5 and 0.54 | -1.89 (inactive) and -2.55 (inactive) | -1.51 (inactive) and 0.956 (inactive) | -0.557 (inactive) and -0.986 (inactive) | 0.781 (inactive) | -1.29 (inactive) and -2.02 (inactive) | -0.0507 (inactive) and 0.915 (inactive) | 0.0063 (inactive) and -1.49 (inactive) | 1.28 and 0.192 | 0.215 and -0.005
8 | COC(=O)[C@@]1(Cc2ccc(F)cc2)[C@H]2c3cc(C(=O)N4CCCC4)n(Cc4c(CO)[nH]cc(C)c4=O)c3C[C@H]2CN1C(=O)c1ccccc1 | -0.605 and 1.06 | 1.61 (inactive) and 2.35 (inactive) | -1.14 (inactive) and -0.131 (inactive) | 0.0634 (inactive) and 0.524 (inactive) | 1.38 (inactive) and 0.895 (inactive) | 1.33 (inactive) and 1.72 (inactive) | -0.573 (inactive) and -0.476 (inactive) | -0.104 (inactive) and -0.339 (inactive) | -1.14 and -1.39 | 0.221 and 0.0726
9 | C#CCCCON=C1C[C@@H](O)[C@@H](O)[C@@H]2[C@@H]3C(=O)N(C4CCCCC4)C(=O)[C@@H]3CC[C@H]12 | -0.477 | -0.248 (inactive) | -2.78 (inactive) | -0.822 (inactive) | -0.568 (inactive) | -0.126 (inactive) | 0.331 (inactive) | 0.771 (inactive) | -1.08 | -0.0945
10 | C=CCN(C(=O)C(c1cccs1)N(C(=O)/C=C\C(=O)O)c1ccc(CCO)cc1)c1ccc(OC)cc1 (stereo not given) | 0.495 and -0.158 | -1.66 (inactive) and -1.5 (inactive) | 0.777 (inactive) and 0.249 (inactive) | -1.09 (inactive) and -4.45 (inactive) | 0.413 (inactive) and -0.497 (inactive) | -0.405 (inactive) and 0.127 (inactive) | 1 (inactive) and 0.244 (inactive) | 0.78 (inactive) and 0.864 (inactive) | 0.32 and 0.335 | 0.184 and 0.284
11 | CC(CO)N1C(=O)[C@@H]2C3C(=O)OCCC=C[C@H]3OC23C=CCN(C(C)(C)C)C(=O)[C@@H]13 (stereo not given in full) | -0.0539 and 0.0517 | 1.97 (inactive) and -0.0328 (inactive) | -1.28 (inactive) and -0.719 (inactive) | -7.96 (inactive) and -3.06 (inactive) | -0.317 (inactive) and 0.329 (inactive) | 1.01 (inactive) and -1.12 (inactive) | -0.57 (inactive) and -0.149 (inactive) | -0.672 (inactive) and -0.246 (inactive) | -0.896 and -0.817 | -0.157 and 0.517
12 | C=CCN(CCCCC)C(=O)C(c1cccs1)N(C(=O)/C=C\C(=O)O)c1ccc(CCO)cc1 (stereo not given) | -0.524 and -0.698 | -0.238 (inactive) and -0.173 (inactive) | -0.585 (inactive) and -0.372 (inactive) | -0.249 (inactive) and -0.533 (inactive) | -0.553 (inactive) and -0.621 (inactive) | 0.741 (inactive) and 0.428 (inactive) | 0.191 (inactive) and 0.129 (inactive) | 0.712 (inactive) and 0.685 (inactive) | -0.359 and -0.583 | -0.346 and -0.138
13 | C[N+](C)(C)CCCCCCNC(=O)[C@H]1C[C@H]2C(=O)N[C@@H](CCCC[N+](C)(C)C)C(=O)N2[C@H]1c1ccc(O)cc1 | -0.0179 and -0.609 | -0.214 (inactive) and 0.205 (inactive) | -0.0993 (inactive) and -1.52 (inactive) | -1.01 (inactive) and -0.373 (inactive) | 2.63 (inactive) and 0.351 (inactive) | 0.281 (inactive) and 0.826 (inactive) | 0.0781 (inactive) and 0.75 (inactive) | -0.978 (inactive) and 1.03 (inactive) | -0.818 and -0.584 | -0.22 and -0.265
14 | C=CC[C@@H](O)c1ccc(O)c(F)c1 | -0.0101 and 0.942 | -0.898 (inactive) and -2.97 (inactive) | -0.87 (inactive) and 1.56 (inactive) | 0.672 (inactive) and -0.585 (inactive) | 0.671 (inactive) | 0.912 (inactive) and -1.83 (inactive) | -0.046 (inactive) and 1.79 (inactive) | -0.248 (inactive) and 1.06 (inactive) | -0.511 and 0.864 | -0.0884 and -0.042
15 | C=C[C@H](C)[C@H](O)c1ccc(O)c2ccccc12 | 0.26 and 0.0956 | -8.01 (active) and -8.42 (active) | -0.709 (inactive) and -0.107 (inactive) | -1.87 (inactive) and -1.49 (inactive) | 1.32 (inactive) and 1.45 (inactive) | -1.6 (inactive) and -2.52 (inactive) | 1.06 (inactive) and 1.82 (inactive) | 1.31 (inactive) and 1.91 (inactive) | -0.54 and 0.1 | -0.0659 and 0.116
16 | C=CC[C@@H](O)c1ccc(OCCO)cc1 | -0.369 and -0.32 | -5.91 (inactive) and -1.94 (inactive) | -1.12 (inactive) and -0.281 (inactive) | -0.744 (inactive) and -1.16 (inactive) | 0.674 (inactive) and 0.945 (inactive) | -1.1 (inactive) and -1.56 (inactive) | 0.0207 (inactive) and 0.149 (inactive) | 0.433 (inactive) and 0.571 (inactive) | 0.0629 and 0.237 | -0.31 and -0.102
17 | C=CCN(C(=O)C1N(c2c(Cl)cccc2CO)C(=O)C2C(C(=O)O)C3C=CC21O3)c1ccc(OC)cc1 (stereo not given) | -0.48 and 0.737 | -0.566 (inactive) and -0.241 (inactive) | -1.03 (inactive) and 0.874 (inactive) | -0.394 (inactive) and -0.0226 (inactive) | -0.137 (inactive) and -0.428 (inactive) | 0.344 (inactive) and -1.83 (inactive) | -0.237 (inactive) and 1.79 (inactive) | -0.293 (inactive) and 1.93 (inactive) | -0.509 and 1.06 | 0.281 and -0.152
